Screening data (PubChem BioAssay)
Giardia FBPA inh: inhibitors of Giardia lamblia fructose-1,6-bisphosphate aldolase; Potency, µM (highest dose often 59.6 µM), hits mostly inhibitors; A8B2U2; 290,000 tested, 0.71% active; purified Giardia FBPA; further: nearly all actives have a fitted effect of over 55% in size
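Giardia FBPA (40 nM reagent) was preincubated 10 min at RT with compound (up to 57.5 uM final), then substrate plus GAPDH/TPI/NAD/arsenate coupling system with diaphorase/resazurin was added; resorufin fluorescence (525/598 nm) was read after 20 min.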
TbPYK inhibitor: blocks Trypanosoma brucei pyruvate kinase; Potency, µM (top dose mostly 76.8 µM), hits mostly inhibitors; TbPYK enzyme, Kinase-Glo Plus ATP luminescence, 45 min; AID 624173; Q57TT1; 410,000 tested, 0.12% active; further: nearly all actives have a fitted effect of over 50% in size
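Glycolytic pyruvate kinase of T. brucei was incubated with substrate, test compound and 130 uM ADP for 45 minutes at room temperature. Luminescent Kinase-Glo Plus signal was measured after 10 minutes.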
LmPK inh: inhibitors of Leishmania mexicana pyruvate kinase; Q27686; purified LmPK, Kinase-Glo ATP luminescence, 1 h; Potency, µM (doses to about 57.5 µM), usual class: inhibitors; 290,000 tested, 0.37% active; AID 1721
Target sequence (Q27686 whole entry, looked up): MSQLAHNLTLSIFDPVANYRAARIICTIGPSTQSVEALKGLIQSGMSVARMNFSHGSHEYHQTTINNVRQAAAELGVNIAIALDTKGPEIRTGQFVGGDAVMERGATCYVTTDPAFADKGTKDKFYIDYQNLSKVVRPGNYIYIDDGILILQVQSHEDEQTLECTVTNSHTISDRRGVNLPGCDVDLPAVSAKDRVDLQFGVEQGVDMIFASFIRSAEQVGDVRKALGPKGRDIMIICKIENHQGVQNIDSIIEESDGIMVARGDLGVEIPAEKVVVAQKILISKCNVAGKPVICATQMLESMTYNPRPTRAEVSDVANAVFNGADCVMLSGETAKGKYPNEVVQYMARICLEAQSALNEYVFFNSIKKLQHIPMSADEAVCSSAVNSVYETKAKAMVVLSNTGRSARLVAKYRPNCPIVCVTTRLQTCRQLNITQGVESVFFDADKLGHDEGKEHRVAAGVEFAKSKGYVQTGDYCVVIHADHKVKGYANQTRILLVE
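ATP generated from ADP (0.1 mM) and PEP (0.5 mM) by 0.1 nM LmPK over 1 h at room temperature (pH 7.2 imidazole buffer) was detected by coupled luciferase luminescence. Values were normalized to uninhibited and no-enzyme wells.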
RE007 growth inh: less growth of the S. pombe RE007 Vpr strain. S. pombe RE007 Vpr strain, BacTiter-Glo ATP luminescence, 24 h. 360,000 tested, 0.21% active. Potency, µM (doses to about 92.2 µM), hits mostly inhibitors; active means well fitted falling curve with a large enough effect; inconclusive means small, poorly fitted or top-dose-only effect; inactive means no such curve, though single readings can be large or run the other way; further: nearly all actives have a fitted effect of over 50% in size
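Fission yeast RE007 carrying one integrated HIV-1 vpr copy, seeded at OD 0.01 in PMG+AL medium with 23 nL pinned compound. Grown 24 h at 30 degrees; viability read by BacTiter-Glo luminescence after 5 min.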
Hits are given with their value; 0 = inactive; ? = inconclusive; - = no result given; ! = a repeat was not active. Compounds with a hit are over-represented: about 0.95% of the library has one in this group of screens. Unless noted, the call rests on the fitted dose curve; in most records, active means well fitted curve in the direction sought with a large enough effect; inconclusive means small, poorly fitted or top-dose-only effect, or another doubt; inactive means no such curve, though single readings can be large; an effect the other way counts as inactive or inconclusive.

SMILES	Giardia FBPA inh	TbPYK inhibitor	LmPK inh	RE007 growth inh
Oc1ccc(C2=NN(c3ccccc3)C(c3ccc(F)cc3)C2)cc1 (stereo not given)	0	0	0	39.8µM
COc1ccc(C2C3C=CCC(c4cccc(/C=C/c5ccccc5)c4)C3C(=O)N2Cc2ccccc2)cc1Cl (stereo not given)	0	-	-	-
CCOc1ccc(S(=O)(=O)Nc2cc(SCC(=O)O)c(O)c3ccccc23)cc1	6.31µM	?	20µM	0
CC1=NN(c2ccccc2)C(=O)/C1=C/C=C/c1ccc(N(C)C)cc1	0	?	14.1µM	0
COC(=O)C1=C(O)/C(=C\c2cc(C)n(-c3ccccc3C)c2C)N=C1C	7.06µM	0	0	0
C/C(=N\Nc1nnc(C)c(=O)[nH]1)C(=O)O	3.54µM	0	0	0
CC(C)N(C(=O)Nc1ccc2nccnc2c1)C(C)C	3.54µM	0	0	0
O=[N+]([O-])c1cc2no[n+]([O-])c2cc1N1CCCCC1	-	14.1µM	-	?
O=c1cc(-c2ccccc2O)oc2c(O)c(O)ccc12	6.29µM	-	-	-
CCOc1ccc(S(=O)(=O)Nc2cc3c(C(=O)OC)c(COC)oc3c3ccccc23)cc1	-	0	-	-
O=C(CSc1nc2c([nH]c3ccccc32)c(=O)n1-c1ccccc1)Nc1ccc2c(c1)OCO2	-	0	-	-
Cc1nc2c(o1)C(=O)c1ccccc1C2=Nc1ccccc1	-	0	-	7.08µM
O=C(/C=C/c1ccccc1)Nc1cccnc1	0	0	0	0
Cc1ccc(N=Nc2cc(C)ccc2N)cc1	0	0	14.1µM	0
COc1ccc(C(=O)c2coc3c2C(=O)C(=O)c2ccccc2-3)cc1	7.06µM	0	0	39.8µM
CC[n+]1c(/C=C/c2ccc(OC)c(OC)c2)ccc2ccccc21	0	0	0	0
Cc1cc(C(=O)Nc2ccc(OCc3ccccc3)cc2)c(C)o1	0	0	7.94µM	?
COc1cccc(CNCCSc2nnnn2C)c1OCc1ccc(Cl)cc1	-	0	-	-
CC(=O)/C=C/c1ccc2ccccc2n1	-	0	0	25.1µM
Cc1ccc(NC(=O)Nc2ccccc2C(N)=O)cc1	0	0	15.8µM	-
CC[C@H](c1ccccc1)c1noc(CCN(CC)CC)n1	-	0	-	-
CN=c1scc(-c2ccccc2F)n1/N=C/c1ccc[nH]1	0	0	0	?
O=C1CCn2c1c(O)c1ccccc1c2=O	-	0	-	0
CN=c1scc(-c2ccccc2F)n1/N=C/c1ccc(O)c(O)c1O	7.92µM	?	?	?
CC[n+]1ccc(/C=C/c2ccc(N(C)C)cc2)c2ccccc21	0	?	15.8µM	12.6µM
SMILES	Giardia FBPA inh	TbPYK inhibitor	LmPK inh	RE007 growth inh
Oc1cc2c(cc1O)C1c3ccc(O)c(O)c3OCC1(O)C2 (stereo not given)	6.29µM	10µM	?	0
O=C(NCc1n[nH]c(=S)n1-c1cccc(Cl)c1)c1ccc(S(=O)(=O)N2CCCCC2)cc1	0	?	0	0
Nc1c(C(=O)N2CCOCC2)sc2nc3c(cc12)CCCC3	0	?	?	0
COc1ccc(-c2n[nH]c(=S)n2-c2ccc(Br)cc2)cc1OC	0	3.98µM	17.8µM	0
CC(=O)c1ccc2c(c1)OCO2	0	0	0	0
COc1ccc(NC(=O)Nc2ccccc2C(N)=O)cc1	0	0	14.1µM	?
O[C@@H](CNC[C@H](O)[C@H]1CCc2cc(F)ccc2O1)[C@@H]1CCc2cc(F)ccc2O1	-	0	-	-
CC(=O)Nc1ccn(C2COC(COC(=O)c3ccccc3)O2)c(=O)n1 (stereo not given)	-	0	-	-
COc1ccc2nc3c(cc2c1)Cc1ccccc1-3	17.7µM	-	-	-
CC(=O)N1c2ccc(S(=O)(=O)N3CCN(c4ccc(C)cc4C)CC3)cc2CC1C (stereo not given)	-	0	-	-
Cc1ccc(CNc2ccc(O)cc2)cc1	3.54µM	0	0	0
Cc1cccc(-n2c(CNC(=O)c3ccc(S(=O)(=O)N4CCCC4)cc3)n[nH]c2=S)c1	0	14.1µM	0	0
Oc1cccc(C=Nc2cccc3ccccc23)c1O	?	?	0	0
